The first experiment relates to Falciformispora senegalensis CBS197.79. Briefly: growth relative to untreated control; higher = less inhibition, active = 20 or less. As to conditions: 100 µM. In outline: (§1)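 Compound at 100 or 25 µM was applied for 7 days at 37 °C to hyphal fragments of M. mycetomatis MM55 or F. senegalensis CBS197.79 in 96-well plates. Fragments were suspended in colourless RPMI 1640 with L-glutamine and MOPS at 68–72% transmission at 660 nm, and viability was read with MTS (2 h, 490 nm) or resazurin (600 nm). Growth is reported as blank-corrected metabolic activity relative to the blank-corrected untreated growth control.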
Turning to `Clc1ccc(Nc2nc3cnc(NC4CC4)nc3n2C2CCNCC2)cc1Cl`, the growth was 91.4% (inactive).

As for `NC(=O)C(c1ccccc1)(c1ccccc1)[C@@H]1CCN(CCc2ccc3c(c2)CCO3)C1`, the growth is 97.9% (inactive).

Take `Clc1cccc2cnsc12`: the growth was 86.1% (inactive).

Consider `CC(C)Nc1ncc2nc(Nc3cc(C(F)(F)F)cc(C(F)(F)F)c3)n(C3CCNCC3)c2n1`, for which the growth is 107% (inactive).

Take `CCOc1ccc(-c2nc(NC(=O)Cc3cccc(OC)c3)sc2C)cc1`: the growth was 80.5% (inactive).

Turning to `FC(F)(F)c1cc(Cl)cc(Nc2nc3cnc(NC4CCOCC4)nc3n2C2CCNCC2)c1`, the growth was 79.8% (inactive).

Consider `CC(C)(C)Cn1c(N)nc2ccc(-c3[nH]c(C(C)(C)C)nc3-c3ccc(F)cc3)nc21`, for which the growth is 55% (inactive).

Regarding `Cc1cc2c(cc1Cl)N(C(=O)Nc1cc(F)cc(-c3cncnc3)c1)CC2`, the growth was 101% (inactive).

`COc1ccc(Cl)cc1-c1nc(C(=O)NCCN2CCCCC2)c(C(C)C)s1`: the growth is 77.6% (inactive).

On to `FC(F)(F)c1cc(Cl)cc(Nc2nc3cnc(NC4CCC4)cc3[nH]2)c1`, for which the growth was 10.8% (active).

On to `O=C(NC1CCCc2c1[nH]c1ccc(Cl)cc21)c1ccccn1` (configuration not stated), for which the growth is 103% (inactive).

As to `C[C@H](NC(=O)c1cc2ccc(F)cc2[nH]1)c1ccccc1`, the growth is 101% (inactive).

Consider `CC[C@H](C)[C@@H]1NC(=O)c2csc(n2)[C@H]([C@@H](C)CC)NC(=O)c2csc(n2)CNC(=O)c2nc1oc2C`, for which the growth was 100% (inactive).

Turning to `CCCN1CCC=C(c2cc(-c3ccc(C)cc3)no2)C1`, the growth is 16.5% (active).

`Cc1cccnc1Nc1cn2cc(-c3ccnc(OC(C)C)n3)ccc2n1`: the growth was 91% (inactive).

For the compound `O=C(Nc1cccc(-c2n[nH]c3ccc(-c4n[nH]c(C5CCCN5)n4)cc23)c1)C1CC1` (configuration not stated), the growth was 95% (inactive).

Turning to `CNCc1[cH-]ccc1CNc1ccnc2cc(Cl)ccc12.[Fe+2].c1cc[cH-]c1`, the growth was 14.6% (active).

With `OB(O)O`, the growth is 104% (inactive).

As for `CC(C)(C)NCc1cc(Nc2ccnc3cc(Cl)ccc23)c2c(c1O)CCCC2`, the growth was 101% (inactive).

Regarding `O=c1[nH]ccc2nc(N[C@@H]3CCNC3)nc(Nc3ccc4c(c3)S(=O)(=O)CC4)c12`, the growth was 113% (inactive).

`CC(C)(C)NC(=O)[C@@H]1CN(Cc2cccnc2)CCN1C[C@@H](O)C[C@@H](Cc1ccccc1)C(=O)N[C@H]1c2ccccc2C[C@H]1O`: the growth is 103% (inactive).

Consider `Cn1cc(CN2CCc3c(c(C(=O)NCc4nccs4)nn3Cc3ccccc3)C2)c2ccccc21`, for which the growth is 101% (inactive).

As for `CN(C)CCOc1ccc(/C(=C(/CCCl)c2ccccc2)c2ccccc2)cc1`, the growth was 0% (active).

Turning to `O=C1CN(C(=O)CCC2CCCC2)C(c2ccc(F)cc2)c2cc(Cl)ccc2N1` (configuration not stated), the growth is 74.3% (inactive).

For `Cc1nc2ccccn2c1C1(O)C(=O)Nc2c(Cl)cc(Cl)cc21` (configuration not stated), the growth was 118% (inactive).

Take `C[C@H](NC(=O)c1cc2cccc(F)c2[nH]1)c1ccccc1`: the growth is 90.3% (inactive).

In the case of `O=C1NCN(c2ccccc2)C12CCN(CCCC(c1ccc(F)cc1)c1ccc(F)cc1)CC2`, the growth was 14.7% (active).

As for `CN(C)CCN1CCCN(c2ccnc3ccsc23)CC1`, the growth is 99.7% (inactive).

On to `O=C(NC1(CO)CCOCC1)c1cc2ccc(C(F)(F)F)cc2[nH]1`, for which the growth was 82.1% (inactive).

As to `Cc1nn(-c2cccc(Cl)c2)c2c1C(C(=O)c1ccc3c(c1)OCO3)CC(=O)N2` (configuration not stated), the growth was 91.7% (inactive).

Consider `c1cc(-c2n[nH]c3ccc(-c4n[nH]c(C5CCCN5)n4)cc23)ccc1CNC1CC1` (configuration not stated), for which the growth is 84.8% (inactive).

As for `C[C@]1(c2nc3c(C(N)=O)cccc3[nH]2)CCCN1`, the growth is 93.8% (inactive).

With `CNc1ccc2cc(NC(=O)c3ccc(C(F)(F)F)c(Cl)c3)ccc2n1`, the growth is 104% (inactive).

`CC(C)C[C@H](NC(=O)[C@@H](NC(=O)c1cccc(-c2ccccc2)n1)[C@@H](C)O)B(O)O`: the growth is 99% (inactive).

With `CCC1=C(c2ccc(C)cc2)S(=O)(=O)N=C1N1CCC(C(=O)NCCN2CCCCC2C)CC1` (configuration not stated), the growth is 88.6% (inactive).

As for `CCc1nn2c(Nc3ccncc3)cc(C)nc2c1-c1ccccc1`, the growth is 92.6% (inactive).

In another experiment the test system is Madurella mycetomatis MM55. The experiment is described as above. The note with it: 25 µM. In a few lines:
as §1
For `Clc1ccc(Nc2nc3cnc(NC4CC4)nc3n2C2CCNCC2)cc1Cl`, the growth is 73.7% (inactive).

For `NC(=O)C(c1ccccc1)(c1ccccc1)[C@@H]1CCN(CCc2ccc3c(c2)CCO3)C1`, the growth is 106% (inactive).

Regarding `Clc1cccc2cnsc12`, the growth is 125% (inactive).

As for `CC(C)Nc1ncc2nc(Nc3cc(C(F)(F)F)cc(C(F)(F)F)c3)n(C3CCNCC3)c2n1`, the growth was 104% (inactive).

As to `CCOc1ccc(-c2nc(NC(=O)Cc3cccc(OC)c3)sc2C)cc1`, the growth is 99.6% (inactive).

For `FC(F)(F)c1cc(Cl)cc(Nc2nc3cnc(NC4CCOCC4)nc3n2C2CCNCC2)c1`, the growth is 111% (inactive).

As to `CC(C)(C)Cn1c(N)nc2ccc(-c3[nH]c(C(C)(C)C)nc3-c3ccc(F)cc3)nc21`, the growth is 82.9% (inactive).

For `Cc1cc2c(cc1Cl)N(C(=O)Nc1cc(F)cc(-c3cncnc3)c1)CC2`, the growth was 106% (inactive).

As to `COc1ccc(Cl)cc1-c1nc(C(=O)NCCN2CCCCC2)c(C(C)C)s1`, the growth was 14.8% (active).

Regarding `FC(F)(F)c1cc(Cl)cc(Nc2nc3cnc(NC4CCC4)cc3[nH]2)c1`, the growth is 109% (inactive).

In the case of `O=C(NC1CCCc2c1[nH]c1ccc(Cl)cc21)c1ccccn1` (configuration not stated), the growth is 35.3% (inactive).

In the case of `C[C@H](NC(=O)c1cc2ccc(F)cc2[nH]1)c1ccccc1`, the growth was 83.1% (inactive).

Regarding `CC[C@H](C)[C@@H]1NC(=O)c2csc(n2)[C@H]([C@@H](C)CC)NC(=O)c2csc(n2)CNC(=O)c2nc1oc2C`, the growth is 64.4% (inactive).

For `CCCN1CCC=C(c2cc(-c3ccc(C)cc3)no2)C1`, the growth was 92.6% (inactive).

For the compound `Cc1cccnc1Nc1cn2cc(-c3ccnc(OC(C)C)n3)ccc2n1`, the growth is 36.1% (inactive).

`O=C(Nc1cccc(-c2n[nH]c3ccc(-c4n[nH]c(C5CCCN5)n4)cc23)c1)C1CC1` (configuration not stated): the growth was 62.4% (inactive).

Turning to `CNCc1[cH-]ccc1CNc1ccnc2cc(Cl)ccc12.[Fe+2].c1cc[cH-]c1`, the growth is 2.78% (active).

As for `OB(O)O`, the growth was 98.7% (inactive).

Take `CC(C)(C)NCc1cc(Nc2ccnc3cc(Cl)ccc23)c2c(c1O)CCCC2`: the growth was 113% (inactive).

In the case of `O=c1[nH]ccc2nc(N[C@@H]3CCNC3)nc(Nc3ccc4c(c3)S(=O)(=O)CC4)c12`, the growth was 62.9% (inactive).

Regarding `CC(C)(C)NC(=O)[C@@H]1CN(Cc2cccnc2)CCN1C[C@@H](O)C[C@@H](Cc1ccccc1)C(=O)N[C@H]1c2ccccc2C[C@H]1O`, the growth was 113% (inactive).

In the case of `Cn1cc(CN2CCc3c(c(C(=O)NCc4nccs4)nn3Cc3ccccc3)C2)c2ccccc21`, the growth is 88.4% (inactive).

As to `CN(C)CCOc1ccc(/C(=C(/CCCl)c2ccccc2)c2ccccc2)cc1`, the growth was 7.23% (active).

With `O=C1CN(C(=O)CCC2CCCC2)C(c2ccc(F)cc2)c2cc(Cl)ccc2N1` (configuration not stated), the growth was 69.6% (inactive).

With `Cc1nc2ccccn2c1C1(O)C(=O)Nc2c(Cl)cc(Cl)cc21` (configuration not stated), the growth is 99.3% (inactive).

Regarding `C[C@H](NC(=O)c1cc2cccc(F)c2[nH]1)c1ccccc1`, the growth is 26.9% (inactive).

As to `O=C1NCN(c2ccccc2)C12CCN(CCCC(c1ccc(F)cc1)c1ccc(F)cc1)CC2`, the growth is 7.29% (active).

Take `CN(C)CCN1CCCN(c2ccnc3ccsc23)CC1`: the growth is 76% (inactive).

Consider `O=C(NC1(CO)CCOCC1)c1cc2ccc(C(F)(F)F)cc2[nH]1`, for which the growth is 83.9% (inactive).

For `Cc1nn(-c2cccc(Cl)c2)c2c1C(C(=O)c1ccc3c(c1)OCO3)CC(=O)N2` (configuration not stated), the growth was 68.8% (inactive).

`c1cc(-c2n[nH]c3ccc(-c4n[nH]c(C5CCCN5)n4)cc23)ccc1CNC1CC1` (configuration not stated): the growth is 70.2% (inactive).

Take `C[C@]1(c2nc3c(C(N)=O)cccc3[nH]2)CCCN1`: the growth was 130% (inactive).

On to `CNc1ccc2cc(NC(=O)c3ccc(C(F)(F)F)c(Cl)c3)ccc2n1`, for which the growth is 6.89% (active).

As for `CC(C)C[C@H](NC(=O)[C@@H](NC(=O)c1cccc(-c2ccccc2)n1)[C@@H](C)O)B(O)O`, the growth is 99.4% (inactive).

As for `CCC1=C(c2ccc(C)cc2)S(=O)(=O)N=C1N1CCC(C(=O)NCCN2CCCCC2C)CC1` (configuration not stated), the growth was 88% (inactive).

`CCc1nn2c(Nc3ccncc3)cc(C)nc2c1-c1ccccc1`: the growth was 96.8% (inactive).

For the origin of these results see the supplement of paper PMC11172423.
